Source: PubChem (Broad Institute)
Compounds with a hit are over-represented: about 2.3% of the library has one in this group of screens.
ERp5 block = inhibitors of human ERp5. 350,000 tested, 0.05% active. inhibition, % at 9.99 µM. ERp5 insulin aggregation, absorbance 650 nm, 90 min;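 active = mean replicate inhibition above about 25%, with every replicate also reaching it, limit read from the data, passing the limit was not always enough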
Rtt109 Vps75 = blocks Candida albicans Rtt109/Vps75 acetyltransferase activity | inhibition, % at 34.9 µM | AID 540336 | Q5AAJ8 | 330,000 tested, 0.16% active | purified Rtt109/Vps75, ThioGlo CoA-SH fluorescence, 4 h;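 active = inhibition of at least 50% in every replicate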
SIRT5 inh = inhibitors of human sirtuin-5 desuccinylase. 330,000 tested, 1.1% active. inhibition, % at 15 µM. Purified SirT5, succinyl-peptide AMC, trypsin-coupled fluorescence. AID 652115; in the data active = inhibition above about 15%
DENV2 CPE = protects cells from dengue virus 2 cytopathic effect; DENV2-infected cells, cytopathic effect rescue, plate reader; CPE inhibition, % at 9.99 µM; 350,000 tested, 1.7% active; AID 651640; in the data active = CPE inhibition above about 20%, passing the limit was not always enough; tested in BHK-21 cells;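 also: 0% = median of neutral control wells and 100% = median of positive control wells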
PDI inh = blocks human protein disulfide isomerase activity. 350,000 tested, 0.052% active. PDI insulin aggregation turbidity, A650, 90 min. inhibition, % at 10 µM. P07237;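 active = mean inhibition across replicates of 30% or more, whatever share of single replicates reach that level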
Target sequence (P07237 whole entry, looked up): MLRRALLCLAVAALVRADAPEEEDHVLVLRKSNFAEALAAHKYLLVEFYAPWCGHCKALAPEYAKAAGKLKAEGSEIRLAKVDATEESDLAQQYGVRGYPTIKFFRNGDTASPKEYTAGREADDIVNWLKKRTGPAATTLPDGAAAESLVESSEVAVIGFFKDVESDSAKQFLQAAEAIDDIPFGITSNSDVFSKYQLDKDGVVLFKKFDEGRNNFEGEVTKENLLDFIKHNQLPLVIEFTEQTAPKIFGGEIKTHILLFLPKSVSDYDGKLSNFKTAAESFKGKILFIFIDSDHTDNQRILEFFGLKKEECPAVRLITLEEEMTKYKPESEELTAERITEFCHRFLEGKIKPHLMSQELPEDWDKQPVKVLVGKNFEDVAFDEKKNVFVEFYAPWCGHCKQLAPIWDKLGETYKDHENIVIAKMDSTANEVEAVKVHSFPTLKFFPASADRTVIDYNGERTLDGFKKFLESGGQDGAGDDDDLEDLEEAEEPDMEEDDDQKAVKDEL
* = called active by the depositor; ? = inconclusive; . = not tested or not shown.

SMILES | ERp5 block | Rtt109 Vps75 | SIRT5 inh | DENV2 CPE | PDI inh
O=C1C=C(c2ccc3c(c2)OCO3)C[C@@H](c2ccc3c(c2)OCO3)C1 | -2.0 | -12.4 | . | ? | -4.8
O=C(C[C@@H]1CC[C@@H](NS(=O)(=O)c2ccc(F)cc2)[C@@H](CO)O1)N1CCC(Cc2ccccc2)CC1 | 1.7 | . | 27.6* | 7.2 | .
CS(=O)(=O)N1CCCCN2[C@H](C1)[C@H](c1ccc(C3=CCCC3)cc1)[C@@H]2CO | . | . | . | -9.0 | .
C[C@H](CO)N1C[C@H](C)[C@@H](CN(C)Cc2ccc(C(=O)O)cc2)Oc2ccc(NS(=O)(=O)c3cccs3)cc2CC1=O | 42.6* | . | 1.2 | -0.4 | .
CC(C)(C)OC(=O)NC(CC(=O)OCc1ccccc1)C(=O)O (stereo not given) | -0.8 | 1.7 | -1.6 | 47.1* | 8.2
C/C=C/c1ccc([C@@H]2[C@@H](CN(CC)C(=O)CC)N(C(=O)C3CCC3)[C@H]2CO)cc1 | 3.1 | . | 2.6 | 24.8* | .
CCC(=O)Nc1ccc2c(c1)C(=O)N(C)[C@H]1CC[C@@H](CC(=O)NCC3CC3)O[C@H]1CO2 | 36.3* | . | 0.0 | ? | .
CC(=O)CSc1ccc(-c2nc3ccccc3[nH]2)cn1 | -5.5 | -1.3 | -14.8 | -10.1 | 4.6
CCNC(=O)C[C@H]1CC[C@H]2[C@@H](COC[C@@H](O)CN2C(=O)C2CCCC2)O1 | -7.9 | . | 1.2 | 107.3* | .
Cc1ccc(Nc2nc(-c3sc(N)nc3C)cs2)cc1 | 2.1 | 13.6 | -1.4 | 46.6* | -4.0
CNC[C@H]1Oc2c(NC(=O)Nc3ccc4c(c3)OCO4)cccc2C(=O)N([C@@H](C)CO)C[C@H]1C | 0.8 | . | 99.0* | -1.9 | .
Cc1ccc(S(=O)(=O)N(C)C[C@H]2OCCCC[C@H](C)Oc3ccc(NS(=O)(=O)c4cn(C)cn4)cc3C(=O)N([C@H](C)CO)C[C@H]2C)cc1 | 0.1 | . | -0.4 | -1.1 | .
COc1ccccc1N1C(=O)C(Cl)=C(Nc2ccccc2O)C1=O | . | 75.0* | . | . | 11.1
COCC(=O)N[C@H]1CC[C@H](CC(=O)NCc2ccc(Cl)cc2)O[C@@H]1CO | 12.4 | . | 0.7 | -1.9 | .
CN1C[C@H]2[C@@H](c3ccccc31)[C@H](CO)N2C(=O)Nc1cccc(F)c1 | -2.3 | . | -1.1 | 6.7 | .
COc1ccc(C2CC(c3ccc(C)o3)=NN2C(C)=O)cc1 (stereo not given) | 1.1 | -9.1 | 0.3 | 34.2* | -2.4
O=C(C[C@@H]1CC[C@@H]2[C@H](COC[C@@H](O)CN2Cc2cccc(Cl)c2)O1)N1CCOCC1 | -16.7 | . | 8.3 | 10.6 | .
COc1ccc(N2CCN(C(=O)CN3CCN(C(c4ccccc4)c4ccccc4)CC3)CC2)cc1 | . | -2.3 | . | . | -0.8
CNc1cccc(-c2ccccc2CO)n1 | 0.9 | . | . | 30.1* | -7.2
C[C@H]1CN([C@@H](C)CO)C(=O)c2cc(NS(C)(=O)=O)ccc2O[C@@H]1CN(C)S(=O)(=O)c1cccs1 | 5.7 | . | 6.5 | . | .
C[C@H]1CN([C@@H](C)CO)C(=O)Cc2cc(NC(=O)NC3CCCCC3)ccc2O[C@@H]1CN(C)Cc1ccc(-c2ccccc2)cc1 | -10.2 | . | 0.1 | 30.8* | .
O=C(NCCCCc1ccccc1)c1ccc(Br)o1 | . | -2.9 | . | . | -4.1
Cc1noc(C)c1NC(=O)Nc1ccc2c(c1)C(=O)N([C@H](C)CO)C[C@H](C)[C@@H](CN(C)C(=O)C1CCCCC1)OCCCC[C@H](C)O2 | -0.7 | . | 0.2 | 0.9 | .
C[C@H]1CN([C@@H](C)CO)C(=O)c2cc(-c3ccc(F)cc3)cnc2O[C@@H]1CN(C)S(C)(=O)=O | -0.9 | . | -2.0 | 2.3 | .
CC1(C(=O)NCc2ccccc2)CN(S(C)(=O)=O)CC(=O)N1Cc1ccc2c(c1)OCO2 (stereo not given) | 11.4 | . | -1.5 | 0.8 | .
C[C@H](CO)N1C[C@H](C)[C@@H](CN(C)C(=O)Nc2ccc3c(c2)OCO3)OCCCC[C@H](C)Oc2ccc(NC(=O)Nc3ccc(C(F)(F)F)cc3)cc2C1=O | 4.2 | . | 2.4 | 0.8 | .
COc1ccc(COC(=O)C2=C(C)NC(=O)NC2c2ccccc2F)cc1 (stereo not given) | 0.3 | -3.2 | 1.7 | 39.0* | -0.3
COc1ccc(S(=O)(=O)N2CCCc3nc(C)c(C)cc32)cc1 | 1.9 | . | . | -6.5 | .
Cc1ccc(C(=O)c2ncc[nH]2)cc1 | 5.5 | -9.0 | . | 51.9* | 1.6
